Out of some 71,000 compounds screened, about 1,800 (2.5%) were called active. About 26% were inconclusive and are not listed. Only a selection was taken, and actives are over-represented in it overall. Unmarked numbers belong to inactive results. Calls come from the whole dose curve; as a rule, active = well fitted activation curve with a large enough effect in the signal ratio, with a control signal flat (not every such curve was filed as active); inconclusive = small, poorly fitted or top-dose-only effect, or effect the other way, or a change in a side signal; inactive = flat fitted curve, though single readings scatter; the % refers to the signal ratio.
Experiment: Cell signaling CRE-BLA (Fsk stim); for activity change, negative = inhibition: % of control where 0% means no effect
Conditions: CHO CRE-bla reporter (cAMP response element driving beta-lactamase), forskolin EC10, beta-lactamase ratio; series mostly up to 38.2 µM; activity change, negative = inhibition: at the top concentration
Source text: NIH Molecular Libraries Screening Centers Network [MLSCN]
NIH Chemical Genomics Center [NCGC]
Assay Provider: Marshall W. Nirenberg, U.S. National heart lung & blood institute
Memories persist for different lengths of time, from seconds or minutes to a lifetime. There are two kinds of memory: short-term memory (STM) and long-term memory (LTM). STM lasts for minutes to hours, which maybe mediated by modifications of molecules involved in synaptic functions. LTM lasts for days or longer, and may be due to the formation of new synapses or restructuring of existing synapses. LTM, but not STM, requires gene transcription and synthesis of proteins. CREB (cyclic-AMP Responsive Element Binding Protein) is one of the candidates plays an important role for enhancement of some types of LTM. CREB, a family of transcription factors, regulates the transcription of genes containing cAMP Responsive Elements (CRE). CRE is a nucleotide sequence often found in the promoter regions of genes that are binding sites for CREB.
Using a beta-lactamase reporter-gene under control of cAMP responsive element, a cell-based assay [CellSensor(TM) CRE-bla CHO developed by Invitrogen Corp.] was used to measure forskolin-induced signaling. Library compounds were measured for their ability to modulate positively or negatively the action of EC10 NKH 477, a water soluble forskolin, on reporter gene activity. Compounds were screened in a titration series in 1536-well format. Positive and negative modulators were identified based on the AC50 values derived from the screening data.
NCGC Assay Protocol Summary
2000 cells/5uL in Opti-MEM medium containing 0.5% dialyzed FBS, 0.1 mM NEAA, 1 mM sodium pyruvate and 10 mM HEPES was dispensed into 1536-well plates and cells were cultured at 37 degrees Celsius overnight. […] And then the plates were incubated at 37 degrees Celsius for 3 hours. 1 uL of CCF4-dye mixture was added to each well. After incubated at room temperature for 2 hours the plates were measured on an EnVision plate reader at Excitation 405nm, Emission1=460nm and Emission 2=530nm. The %Activity was determined from the ratio of 460nm/530nm.
Keywords: NIH Roadmap, MLSCN, MLSMR, qHTS, NCGC, CRE, beta-lactamase reporter-gene assay.
Potency is the fitted concentration of half-maximal effect.

SMILES	activity change, negative = inhibition	Potency
COCCOC(=O)C1=C(C)NC(=O)NC1c1ccc(Cl)cc1 (stereo unspecified)	-2.61%	–
COCCNc1nc(-n2nc(C)cc2C)nc2sc3c(c12)CCCC3	–	12.6 µM (active)
Cc1cc(N=CC2=C(O)CCCC2=O)no1	-1.94%	–
Cc1cc(N(C)C)cc(C)[n+]1[O-]	2.28%	–
CCOC(=O)C1CCN(C(=O)c2oc3ccc(S(=O)(=O)N4CCCCCC4)cc3c2C)CC1	-4.03%	–
CCOC(=O)c1cnc(-n2nc(C)cc2C)nc1Nc1cccc(C(C)=O)c1	3.18%	–
Cn1c(=O)[nH]c(=O)c2c1nc(N1CCCCCC1)n2CC(=O)c1ccccc1	-2.8%	–
COc1ccccc1CNc1ncncc1-c1cccc(NS(C)(=O)=O)c1	8.29%	–
C1CCC2OC2C1 (stereo unspecified)	-9.24%	–
O=C(OCCO)c1cc(Cl)c(C(=O)OCCO)cc1Cl	1.61%	–
O=C(Cn1cnc2c(cnn2-c2ccc(F)cc2)c1=O)NCCc1ccccc1	-4.15%	–
C/C=C/C=C/C(=O)O	-16.5%	–
COc1ccc(NC(=O)CSc2nnc(-c3cccs3)n2Cc2ccco2)cc1OC	5.96%	–
CCOC(=O)c1cc2n(c1C)-c1ccccc1C2=O	–	15.8 µM (active)
COc1ccc(-n2c(=O)c(-c3cn(C)c4ccccc34)nc3cnc(OC)nc32)cc1	–	0.2 µM (active)
CCOc1ncccc1C(=O)OCc1cn2cc(Cl)ccc2n1	–	10 µM (active)
CCCSc1nc2c(c(=O)n(C)c(=O)n2C)n1Cc1ccc(C)cc1	11.3%	–
O=C1CC(N2CCN(C(c3ccccc3)c3ccccc3)CC2)C(=O)N1 (stereo unspecified)	-6.11%	–
Cc1cccn2c(=O)c3cc(C#N)c(=O)n(CCCN4CCOCC4)c3nc12	–	10 µM (active)

SMILES	activity change, negative = inhibition	Potency
COc1ccccc1CNC(=O)CCn1c(=O)sc2ccccc21	-18.5%	–
C=C(C)Cn1c(SCC(=O)NCc2ccco2)nc2sc3c(c2c1=O)CCC3	6.87%	–
CCn1c(SCC(=O)Nc2nccs2)nnc1-c1ccncc1	-3.82%	–
COC(=O)C1=C(C)NC2=C(C(=O)c3ccccc32)C1c1ccc(-c2ccc(C(=O)O)cc2)o1 (stereo unspecified)	–	0.398 µM (active)
O=C(CN1CCOCC1)Nc1c(-c2ccccc2)c2cc(Br)ccc2[nH]c1=O	-5.45%	–
Cc1c(C)c2c(c(C)c1O)CC[C@@](C)(CN1CCN(c3cc(N4CCCC4)nc(N4CCCC4)n3)CC1)O2	-4.36%	–
C=CCn1c(SCC(=O)Nc2nc3ccccc3s2)nnc1-c1ccccc1O	-22.9%	–
CCOC(=O)c1cnc(-n2nc(C)cc2C)nc1-n1nc(C)cc1C	28.9%	–
CC1CN(Cc2nc3c(c(=O)n(C)c(=O)n3C)n2Cc2cccc(Cl)c2)CC(C)O1 (stereo unspecified)	8.04%	–
C/C(=C\C(=O)c1cccnc1)Nc1ccc(C)c(C)c1	13.6%	–
O=C(O)c1nccnc1C(=O)Nc1ccc(Br)cn1	1.11%	–
COc1cccc(-n2c(SCC(=O)NC3CCCCC3)nc3n[nH]c(C)c3c2=N)c1	–	5.01 µM (active)
CCOc1ccc2nc(SC(CC)C(=O)Nc3cc(C)on3)sc2c1 (stereo unspecified)	5.36%	–
C/C(=C\C(=O)c1ccc(Br)cc1)N1CCCCC1	-14.2%	–
CC1C(c2ccccc2)=[N+]([O-])C2(CCCC2)N1O (stereo unspecified)	-1.15%	–
COc1ccc(-c2noc(-c3cccc(OC)c3OC)n2)cc1OC	–	2.51 µM (active)
c1cnn(-c2cc(N3CCOCC3)ncn2)c1	17.7%	–
Cc1ccc(CCn2c3c(c4ccccc42)CN(C)CC3)cn1	-5.13%	–
COc1ccccc1NC(=O)C1=C(C)NC2=C(C(=O)CCC2)C1c1ccc(C)o1 (stereo unspecified)	-1.9%	–

SMILES	activity change, negative = inhibition	Potency
Cn1c(=O)c2c(nc(CN3CCOCC3)n2Cc2ccccc2)n(C)c1=O	2.87%	–
c1ccc(CNc2ncncc2-c2cccnc2)cc1	2.99%	–
COC(=O)c1c(NC(=O)CSc2nncs2)sc2c1CCCCC2	–	6.31 µM (active)
CCC1(C)N(O)C(C)(C)C(c2ccc(OC)cc2)=[N+]1[O-] (stereo unspecified)	1.03%	–
COC(=O)C(C)Sc1nc2c(c(=O)n(C)c(=O)n2C)n1Cc1cccc(C)c1 (stereo unspecified)	9.27%	–
COC(=O)C1=C(C)N(C)C(C)=C(C(=O)OC)C1c1cccc(Br)c1	2.2%	–
CSc1nnc(-c2ccncc2)n1CCCN1CCCC1=O	0.937%	–
O=C(NCc1ccc(Cl)c(Cl)c1)c1cccnc1	-25.4% [at 7.6 µM]	–
O=C(Nc1cccc(F)c1)c1ccc(S(=O)(=O)N2CCCC2)cc1	-0.683%	–
Cc1cccc(C(=O)O)c1	-9.1%	–
Cc1cc(C)c2nc(N3CCCC3)c(C#N)cc2c1	–	10 µM (active)
Cc1cc(C(=O)O)ccc1[N+](=O)[O-]	-16.5%	–
c1ccc2cc(OCCN3CCCC3)ccc2c1	-1.69% [at 7.6 µM]	–
Cc1cccc(Br)c1	-6.01%	–
CC(Sc1nc2ccccc2c(=O)n1Cc1ccco1)C(=O)c1ccccc1 (stereo unspecified)	4.85%	–
CCSC1(SCC)N=C(N)C2(C#N)C(c3ccccc3)NC(C)=CC12C#N (stereo unspecified)	-14.9%	–
CCOC(=O)C1CCN(C(=O)Nc2ccc(Cl)cc2)CC1	-3.28%	–
CCCC(Cl)CCCC(Cl)CCC(Cl)CCC(Cl)CCC(Cl)CCCC(Cl)CCC (stereo unspecified)	-10.8%	–
